The source of these data is PubChem BioAssay (NCI).

Test systems include HCT-15 colon; HT29 colon; SNB-75 CNS; SNB-19 CNS; U251 CNS; PC-3 prostate; SK-MEL-5 melanoma; UACC-62 melanoma; LOX IMVI melanoma; SK-MEL-28 melanoma; SK-MEL-2 melanoma; SN12C renal; UO-31 renal; TK-10 renal; ACHN renal; CAKI-1 renal; A498 renal; CCRF-CEM leukemia; MOLT-4 leukemia.
Common to all, as to assay: NCI-60 one-dose screen, 48 h (100 = growth as untreated, 0 = no growth, -100 = all killed)
What all share (conditions): 10 µM unless noted

About 83,000 compounds went through this panel and 20% of them were active in at least one assay; those are over-represented in the sample as a whole.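 Percent growth is the endpoint: 0 to 100 indicates growth inhibition (40 means 60% inhibition), 0 means no net growth, and negative values indicate cell death.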 Unmarked numbers belong to inactive results. The source made the active and inactive calls. Rule for the calls: active = growth percent below 10; inactive = the rest.

`COC(=O)C(CC(=O)c1ccc(-c2ccccc2)cc1)c1ccccc1` (stereo not drawn): the growth is 31.3% in the assay with HCT-15 colon; 6.34% (active) in the assay on HT29 colon; 72.5% in the assay with SNB-75 CNS; 75.5% in the assay on SNB-19 CNS; 71.1% in the assay with U251 CNS; 64.4% in the assay on PC-3 prostate. Further, the growth was 45.5% with SK-MEL-5 melanoma; 51.3% with UACC-62 melanoma; 44.9% in the assay with LOX IMVI melanoma; 70.9% in the assay on SK-MEL-28 melanoma; 69.4% in the assay on SK-MEL-2 melanoma; 64.2% in the assay with SN12C renal. Besides, the growth was 53.8% with UO-31 renal; 68% in the assay on TK-10 renal; 41.3% in the assay on ACHN renal; 44.3% with CAKI-1 renal; 41.7% in the assay on A498 renal; 49.4% in the assay with CCRF-CEM leukemia. In addition, the growth in the assay on MOLT-4 leukemia is 47.3%.

With `O=C(Nc1ccc(Br)c(Cl)c1)c1cc(F)ccc1O`, the growth is 7.56% (active) in the assay with HCT-15 colon; 0.733% (active) in the assay on HT29 colon; 8.82% (active) in the assay on SNB-75 CNS; 19.4% in the assay with SNB-19 CNS; 12.3% in the assay with U251 CNS; 5.07% (active) with PC-3 prostate. In addition, the growth in the assay on SK-MEL-5 melanoma is -90.3% (active); in the assay on UACC-62 melanoma, -3.96% (active); in the assay with LOX IMVI melanoma, -61.4% (active); in the assay with SK-MEL-28 melanoma, -7.64% (active); in the assay on SK-MEL-2 melanoma, -32.6% (active); with SN12C renal it was 5.56% (active). Moreover, the growth with UO-31 renal is -1.56% (active); in the assay on TK-10 renal, 21.3%; with ACHN renal, 0.577% (active); with CAKI-1 renal it was -48.8% (active); in the assay on CCRF-CEM leukemia it was 6.75% (active); with MOLT-4 leukemia it was -23% (active).

As to `COc1ccc(S(=O)(=O)N2CCN(c3cc4c(cc3F)c(=O)c(C(=O)O)cn4C3CC3)CC2)c(OC)c1`, the growth with HCT-15 colon was 97.2%; in the assay with HT29 colon it was 113%; with SNB-75 CNS it was 85.7%; with SNB-19 CNS, 89.5%; with U251 CNS, 102%; in the assay with PC-3 prostate, 99.1%. The growth is 82.6% in the assay on SK-MEL-5 melanoma; 84.4% with UACC-62 melanoma; 61.7% with LOX IMVI melanoma; 101% in the assay with SK-MEL-28 melanoma; 105% in the assay with SK-MEL-2 melanoma; 90.7% in the assay on SN12C renal. Besides, the growth with UO-31 renal was 53.2%; with TK-10 renal, 96.8%; in the assay on ACHN renal it was 94.9%; with CAKI-1 renal, 81.8%; in the assay on CCRF-CEM leukemia, 86.5%.

For `COc1cc(/C=C2\CCCC3=C2N=C2SC(C)=NN2C3c2cc(OC)c(OC)c(OC)c2)cc(OC)c1OC` (stereo not drawn), the growth is -20.6% (active) in the assay with HCT-15 colon; 13.9% in the assay on HT29 colon; -7.84% (active) in the assay with SNB-75 CNS; 32.3% in the assay on SNB-19 CNS; 20.9% with U251 CNS; 57.7% with PC-3 prostate. The growth in the assay with SK-MEL-5 melanoma was 45.2%; in the assay on UACC-62 melanoma, -31.2% (active); with LOX IMVI melanoma, -67.6% (active); in the assay with SK-MEL-28 melanoma, 26.3%; with SK-MEL-2 melanoma, 77.5%; with SN12C renal it was -5.64% (active). The growth in the assay on UO-31 renal is 8.14% (active); in the assay with TK-10 renal, 75.9%; with ACHN renal, -7.34% (active); with CAKI-1 renal, -38.1% (active); in the assay on CCRF-CEM leukemia, -10% (active); in the assay with MOLT-4 leukemia it was -7.59% (active).

Take `NC(CC(N)C(=O)O)C(=O)O` (stereo not drawn): the growth with HCT-15 colon was 88.4%; in the assay with HT29 colon, 84.4%; in the assay on SNB-75 CNS it was 88.4%; in the assay on SNB-19 CNS, 108%; with U251 CNS it was 93.8%; in the assay with PC-3 prostate it was 92.2%. The growth with SK-MEL-5 melanoma is 85%; with UACC-62 melanoma, 98%; with LOX IMVI melanoma it was 99.4%; in the assay with SK-MEL-28 melanoma it was 90.1%; in the assay with SK-MEL-2 melanoma, 98.6%; with SN12C renal it was 93.8%. Besides, the growth in the assay with UO-31 renal was 94.8%; in the assay with TK-10 renal, 110%; in the assay with ACHN renal it was 95.7%; with CAKI-1 renal, 97%; with A498 renal, 108%; with MOLT-4 leukemia it was 107%.

With `O=C(O)Cc1ccc2c(c1)Cc1cccnc1O2`, the growth in the assay on HCT-15 colon is 103%; in the assay with HT29 colon it was 99.8%; with SNB-75 CNS, 87.9%; in the assay on SNB-19 CNS, 107%; in the assay with U251 CNS, 102%; in the assay on PC-3 prostate, 101%. The growth in the assay with SK-MEL-5 melanoma is 99.5%; in the assay with UACC-62 melanoma it was 109%; in the assay on LOX IMVI melanoma it was 100%; with SK-MEL-28 melanoma it was 109%; with SK-MEL-2 melanoma, 104%; in the assay with SN12C renal, 100%. The growth is 94% in the assay on UO-31 renal; 92.5% in the assay on TK-10 renal; 111% in the assay on ACHN renal; 96.9% in the assay on CAKI-1 renal; 100% with CCRF-CEM leukemia; 102% in the assay with MOLT-4 leukemia.

For `CCCCC(N)(C(=O)O)C1CCCC1` (stereo not drawn), the growth with HCT-15 colon is 96.2%; in the assay with HT29 colon it was 100%; in the assay with SNB-75 CNS it was 93.5%; with SNB-19 CNS it was 99.9%; in the assay on U251 CNS, 91%; in the assay on PC-3 prostate, 92.2%. For the same molecule, the growth is 105% with SK-MEL-5 melanoma; 97.4% in the assay with UACC-62 melanoma; 99.4% in the assay on LOX IMVI melanoma; 94.8% in the assay on SK-MEL-28 melanoma; 117% with SK-MEL-2 melanoma; 96.1% in the assay on SN12C renal. Besides, the growth in the assay with UO-31 renal was 90.9%; in the assay on TK-10 renal, 104%; with ACHN renal it was 96.9%; with CAKI-1 renal, 93%; in the assay with A498 renal, 82.4%; with MOLT-4 leukemia it was 123%.

In the case of `CCOC(=O)CC(C#N)(CC(=O)OCC)C(=O)OCC`, the growth in the assay with HCT-15 colon is 99.4%; with HT29 colon, 125%; with SNB-75 CNS it was 89.7%; in the assay on SNB-19 CNS, 111%; in the assay with U251 CNS, 94.8%; with PC-3 prostate, 89.2%. The growth is 98% in the assay with SK-MEL-5 melanoma; 97.7% in the assay with UACC-62 melanoma; 103% in the assay on LOX IMVI melanoma; 98% in the assay on SK-MEL-28 melanoma; 106% in the assay on SK-MEL-2 melanoma; 95.1% with SN12C renal. Also, the growth was 96.1% with UO-31 renal; 139% in the assay with TK-10 renal; 107% in the assay with ACHN renal; 99.5% with CAKI-1 renal; 102% in the assay on CCRF-CEM leukemia; 109% in the assay with MOLT-4 leukemia.

As to `CCCCCCC[C@@H](O)CC(=O)N[C@H](CCCCN)C(=O)N[C@H](Cc1c[nH]c2ccccc12)C(=O)NC(CCCCN)C(=O)N[C@H](CC(C)C)C(=O)N[C@H](Cc1ccccc1)C(=O)N[C@H](CCCCN)C(=O)N[C@H](CCCCN)C(=O)N[C@H](CC(C)C)C(=O)N1CCCC1C(=O)N[C@H](CCCCN)C(=O)N[C@H](Cc1ccccc1)C(=O)N[C@H](CC(C)C)C(=O)N[C@H](Cc1c[nH]cn1)C(=O)N[C@H](CC(C)C)C(=O)N[C@H](C)C(=O)N[C@H](CCCCN)C(=O)N[C@H](CCCCN)C(=O)N[C@H](Cc1ccccc1)C(=O)O` (stereo partly drawn), the growth was -40.3% (active) with HCT-15 colon; -52.7% (active) with HT29 colon; -62.3% (active) in the assay on SNB-75 CNS; -46.4% (active) in the assay on SNB-19 CNS; -60.5% (active) in the assay on U251 CNS; -55.3% (active) in the assay with PC-3 prostate. For the same molecule, the growth is -25.7% (active) with SK-MEL-5 melanoma; -39.2% (active) in the assay on UACC-62 melanoma; -38.6% (active) in the assay with LOX IMVI melanoma; -39.8% (active) in the assay with SK-MEL-28 melanoma; -60.1% (active) in the assay with SK-MEL-2 melanoma; -40.7% (active) with SN12C renal. Moreover, the growth was -54.5% (active) in the assay with UO-31 renal; -80.4% (active) in the assay on TK-10 renal; -50.9% (active) with ACHN renal; -70.3% (active) in the assay with CAKI-1 renal; -54.1% (active) in the assay on A498 renal; -39.6% (active) in the assay with CCRF-CEM leukemia. In addition, the growth with MOLT-4 leukemia was -25.9% (active).
